Experimental findings from PubChem BioAssay AID1851 (National Center for Advancing Translational Sciences (NCATS), 2009) are described below.

Hit rate of the full screen: of about 16,000 compounds, about 5,100 (32%) were called active. Not shown: some 25% with an inconclusive outcome. Calls come from the whole dose curve; as a rule, active = well fitted curve in the direction sought with a large enough effect; inconclusive = small, poorly fitted or top-dose-only effect, or effect the other way; inactive = no such curve, though single readings can be large or run the other way. The list shows a part of the results.
% is set by controls: 0 for no effect and ±100 for the full control effect.

For the assay, the target named is Cytochrome P450 3A4 (Homo sapiens) (UniProt P08684). Nature of the assay: Cytochrome panel assay with activity outcomes. The conditions noted are these: recombinant CYP, pro-luciferin dealkylation, luminescence, p450-cyp3a4; series mostly up to 57.1 µM; activity, negative = inhibition: at the top concentration.
Sequence of Cytochrome P450 3A4 (Homo sapiens) (P08684 whole entry, looked up): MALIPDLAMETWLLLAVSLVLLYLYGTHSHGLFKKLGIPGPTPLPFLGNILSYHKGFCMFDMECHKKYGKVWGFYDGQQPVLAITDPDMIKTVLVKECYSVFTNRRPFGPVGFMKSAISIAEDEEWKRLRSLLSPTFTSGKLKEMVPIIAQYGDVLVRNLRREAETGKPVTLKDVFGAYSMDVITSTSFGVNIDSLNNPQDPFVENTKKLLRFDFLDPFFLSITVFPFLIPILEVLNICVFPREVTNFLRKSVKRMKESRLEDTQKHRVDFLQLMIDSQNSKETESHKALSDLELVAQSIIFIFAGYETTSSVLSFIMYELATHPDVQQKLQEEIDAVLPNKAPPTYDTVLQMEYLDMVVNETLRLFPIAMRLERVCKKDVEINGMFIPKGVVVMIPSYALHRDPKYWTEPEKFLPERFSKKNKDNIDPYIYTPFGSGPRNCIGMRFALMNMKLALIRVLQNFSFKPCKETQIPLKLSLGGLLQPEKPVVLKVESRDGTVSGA
`CC(C)CN(C)c1nc(N)c(C(=O)N=C(N)N)nc1Cl`: the “activity, negative = inhibition” value was -3.71% (inactive).
Regarding `O=C(c1cccc(F)c1)N1CCC[C@@]2(CCN(c3cccc(-c4ccccc4)c3)C2)C1`, the AC50 was 7.94 µM (active).
In the case of `CC1(C)N=C(N)N=C(N)N1CCCCc1ccccc1`, the activity, negative = inhibition is -18.8% [at 11.4 µM] (inactive).
For `Fc1ccc(Nc2ccnc(-c3ccccc3C(F)(F)F)n2)cc1`, the AC50 was 12.6 µM (active).
Take `Clc1ccc(Cc2nc(-c3cccnc3)no2)cc1`: the AC50 was 2.51 µM (active).
As for `C/C(=C\c1ccco1)C1C(C#N)=C(N)Oc2n[nH]c(-c3ccccc3)c21` (stereo not drawn), the AC50 was 3.98 µM (active).
Take `CCOC(=O)c1nnn(-c2nc(OC)nc(N3CCCCC3)n2)c1-c1ccccc1`: the concentration at half-maximal activity (AC50) is 15.8 µM (active).
For the compound `CON(C)C(=O)c1nnc2c(n1)[nH]c1ccccc12`, the activity, negative = inhibition is -23% [at 11.4 µM] (inactive).
Regarding `COC1(OC)N=C(NC(=O)Nc2ccccc2)C2(C#N)C(c3ccccc3)C12C#N` (stereo not drawn), the “activity, negative = inhibition” value was -7.34% (inactive).
On to `CC(C)Cn1c(-c2nn(C)cc2Cl)n[nH]c1=S`, for which the “activity, negative = inhibition” value is -22% (inactive).
In the case of `COc1ccc(Oc2c(Cl)cnn(-c3ccccc3)c2=O)cc1`, the AC50 was 14.1 µM (active).
On to `O=C(Cn1c(-c2cscn2)nc2ccccc21)Nc1cc(F)ccc1F`, for which the AC50 was 14.1 µM (active).
For the compound `COc1ccc2c(c1)Cc1sc(NC(=O)c3ccco3)nc1-2`, the half-maximal activity concentration (AC50) was 11.2 µM (active).
`COc1ccccc1CNc1ncnc2ccc(-c3ccc4c(c3)OCO4)cc12`: the AC50 is 1.26 µM (active).
Take `CCOc1ccc(Cl)cc1CNCCNCCO`: the “activity, negative = inhibition” value is 9.89% (inactive).
For `CCc1cc2c(=O)c(-c3nc4ccccc4n3C)c(C)oc2c(CN(CC)CC)c1O`, the AC50 result is “inactive”.
On to `C/C(CCN1CCCc2nc(C)c(C)cc21)=N\OC[C@@H](O)COCc1ccco1`, for which the AC50 is 3.98 µM (active).
Take `O=C(N/N=C/c1c(Nc2cccc(C(F)(F)F)c2)nc2ccccn2c1=O)c1ccccc1`: the “activity, negative = inhibition” value is -5.45% (inactive).
For `CC(C)(CC(=O)N1CCN(c2ccc(Cl)cc2)CC1)CC1=NS(=O)(=O)c2ccccc2N1`, the AC50 is 2.51 µM (active).
Regarding `COc1ccc(C(=O)CN(C(=O)c2ccc(Cl)cc2)N2C(=O)c3ccccc3C2=O)cc1`, the AC50 is 8.91 µM (active).
On to `COc1cccc(=O)c2c(C)n(-c3cc(C)cc(C)c3)c(C)c12`, for which the AC50 was 4.47 µM (active).
In the case of `Cc1[nH]n(-c2ccc(S(=O)(=O)O)cc2)c(=O)c1N=Nc1ccccc1`, the “activity, negative = inhibition” value is 1.46% [at 11.4 µM] (inactive).
On the same count and under the same terms, to `CCCNC(=O)N1CCC(C(=O)c2ccc(F)cc2)CC1` belongs -0.769% [at 2.29 µM] (inactive).
The same measure, in the same setting: then `CN1CCN(NC(=O)c2cccc(F)c2)CC1`, with -1.37% (inactive).
`Cc1ccccc1CNc1ncnc2c1ncn2[C@@H]1O[C@@H](CO)[C@H](O)[C@@H]1O`: the “activity, negative = inhibition” value was 2.17% (inactive).
For the compound `Cc1cccc(Oc2ncnc3onc(C)c23)c1C`, the “activity, negative = inhibition” value is -11% (inactive).
Regarding `CCCCCCc1nc2ccccc2c(=O)n1NC(=O)c1c(O)c2c(n(CC(C)C)c1=O)CCCC2`, the activity, negative = inhibition was 10% [at 2.29 µM] (inactive).
As to `COc1ccccc1C(=O)NCCn1cc(SCC(=O)Nc2nnc(C)s2)c2ccccc21`, the AC50 was 6.31 µM (active).
As for `Cc1ccc(COc2coc(CO)cc2=O)cc1`, the “activity, negative = inhibition” value was -20.6% (inactive).
`O=C(NCCO[N+](=O)[O-])c1cccnc1`: the “activity, negative = inhibition” value was -5.81% (inactive).
Regarding `CN1CCCC2(CCN(S(=O)(=O)c3ccccc3)CC2)C1`, the “activity, negative = inhibition” value is -18% (inactive).
For the compound `Cc1ccc(CNC(=O)C2CC(c3ccccc3[N+](=O)[O-])=NO2)o1` (stereo not drawn), the “activity, negative = inhibition” value is -23.2% (inactive).
On to `Cn1c(=O)[nH]c(=O)c2c1nc(CN1CCOCC1)n2CCCO`, for which the “activity, negative = inhibition” value was 0.641% (inactive).
For `COc1ccc(NC2=NC(=S)N(c3ccc(C)cc3)C23CCCCC3)cc1`, the “activity, negative = inhibition” value was -24.1% (inactive).
Consider `O=C(O)Cc1c[nH]c2ccc(O)cc12`, for which the “activity, negative = inhibition” value is -10.9% (inactive).
On the same count and under the same terms, to `N=C(c1ccc2ccccc2c1)c1ccccc1Cc1ccccc1` belongs -11.9% [at 11.4 µM] (inactive); to `COc1cccc2cc(NC(=O)C3CCCCC3)c(=O)oc12`, -11.8% (inactive).
In the case of `Nc1nc(-c2ccccc2)c(-c2ccccc2)c(-c2nc(N)nc(-c3ccccc3)c2-c2ccccc2)n1`, the “activity, negative = inhibition” value is 4.04% [at 11.4 µM] (inactive).
Consider `O=C1c2cccnc2C(=O)N1Cc1ccc(F)cc1`, for which the “activity, negative = inhibition” value is 7.01% (inactive).
For the compound `O=c1c(-c2ccc(F)cc2)nc2cnc(N3CCOCC3)nc2n1C1CC1`, the “activity, negative = inhibition” value is -8.23% (inactive).
For the compound `O=C(c1ccco1)N1CCN(c2cc(=O)n(C3CCCCC3)c(=O)[nH]2)CC1`, the “activity, negative = inhibition” value is -12.1% (inactive).
Take `Cc1ccc(OCC(=O)NNC(=O)CCc2ccccc2)cc1`: the “activity, negative = inhibition” value is -11.1% (inactive).
For the compound `COc1cccc(Cn2c(=O)c(-c3ccccc3)nc3cnc(N(C)C)nc32)c1`, the AC50 is 6.31 µM (active).
In the case of `Cc1ccc(CNCC(O)(c2ccc(F)cc2)c2ccc(F)cc2)cc1`, the AC50 is 2.24 µM (active).
Regarding `O=C(NNC(=O)c1ccccc1-n1cccc1)c1ccc(Cl)c(Cl)c1`, the AC50 was 15.8 µM (active).
Take `COc1ccc(C(=O)NCS(=O)(=O)c2ccc(C)cc2)cc1`: the AC50 is 14.1 µM (active).
For `CC(C)CN1CCCC2(CCN(S(=O)(=O)c3ccccc3)CC2)C1`, the AC50 was 15.8 µM (active).
Turning to `CC1=NNC(=S)NCCCN2CCN(CCCNC(=S)NN=C(C)C=NNC(=S)NCCCN3CCN(CCCNC(=S)NN=C1)CC3)CC2`, the “activity, negative = inhibition” value was -1.88% [at 11.4 µM] (inactive).
Turning to `Brc1ccc2cccnc2c1`, the “activity, negative = inhibition” value is 25.9% (inactive).
For the compound `CCOC(=O)c1cnn(-c2nc(-c3ccc(F)cc3)cs2)c1C(F)(F)F`, the “activity, negative = inhibition” value was 18.5% (inactive).
On to `O=C(CCCCC(=O)Nc1c(I)cc(I)c(C(=O)O)c1I)Nc1c(I)cc(I)c(C(=O)O)c1I`, for which the AC50 entry was “inactive”.
With `CCC/C=C(\CCC)C(NC(=O)OCC(C)C)c1ccc(C(=O)OC)cc1` (stereo not drawn), the AC50 was 12.6 µM (active).
Still for that read-out and setting: then `COC(=O)c1cccc(C(=O)Nc2ccc(C)cc2)n1`, with 12.6 µM (active); and `CCOC(=O)c1c(C)[nH]c(C)c1C(=O)COC(=O)c1cccc(S(=O)(=O)N(CC)CC)c1`, with 0.316 µM (active).
Turning to `Cn1nnnc1SCC(=O)Nc1ccccc1[N+](=O)[O-]`, the “activity, negative = inhibition” value was 6.06% (inactive).
On the same count and under the same terms, then `NC1=NC(=O)/C(=C/c2cccs2)S1`, with 10.4% (inactive); and `COC(=O)[C@@H](NC(=O)Nc1ccc(C(C)=O)cc1)C(C)C`, with -1.62% (inactive).
Consider `CCCNC(=O)OC[C@H]1O[C@@H](CCO/N=C2/[C@H]3O[C@@H]3[C@@H](O)[C@H]3[C@H]2CCn2c(=O)n(-c4ccccc4)c(=O)n23)C=C[C@@H]1Oc1ccc(OC)cc1`, for which the AC50 was 3.16 µM (active).
For `N=c1c(C(=O)NC2CCCC2)cc2c(=O)n3ccccc3nc2n1C1CCCC1`, the “activity, negative = inhibition” value is 6.82% (inactive).
As to `Clc1ccc(-c2nnc(-c3ccc(Br)cc3)c(N3CCSCC3)n2)cc1`, the “activity, negative = inhibition” value was -17.3% (inactive).
Turning to `COCCNC(=O)CSc1ncnc2sccc12`, the activity, negative = inhibition is 0.766% [at 2.29 µM] (inactive).
Consider `COc1ccccc1CC(=O)O/N=C(\N)Cc1cccc2ccccc12`, for which the AC50 was 15.8 µM (active).
Same read-out and setting: then `O=C1c2cccc3c(Nc4ccccc4Cl)c([N+](=O)[O-])cc(c23)C(=O)N1CCO`, with 14.1 µM (active).

For orientation: AC50 means the concentration giving half of the maximal activity seen.
